Among all 150,000 compounds or so, about 540 (0.36%) showed an effect of 50% or more. Many of the other results were omitted from the sample, so strong results are more common in it than they were.
test system: Plasmodium falciparum; assay: Primary screen in NF54 nanoGlo assay, in single point, at 2uM, 72h; a lower Z score goes with more inhibition; assay type: functional, Erythrocyte; conditions: timepoint 72 hour

| Structure (SMILES) | % Inhibition | Z score |
| --- | --- | --- |
| CC(C)(C)c1ccc(CNC[C@H](O)c2ccc(F)cc2F)cc1 | 94% | -16.43 |
| CC(C)c1nc(N2CCC[C@@]3(CCNC3)C2)c2cc[nH]c2n1 | 2% | -0.48 |
| c1ccc(-c2cncnc2N2CC[C@]3(CCNC3)C2)cc1 | -14% | 2.09 |
| CN(C)CC12CNCC1CN(c1ccnc3cc(Cl)ccc13)C2 (centres undefined) | 97% | -19.2 |
| Fc1ccc(N2CC[C@H](CN3CCC(c4c[nH]c5ccccc45)(c4c[nH]c5ccccc45)CC3)C2)cc1 | 95% | -18.87 |
| CCc1nnc(NCc2ccc(C)nc2N2CCCC2)nc1CC | -19% | 2.94 |
| Cc1ccc(CNc2ncnc(N)c2Cl)c(N2CCCC2)n1 | 50% | -8.64 |
| Cc1ccc([C@@H](O)CNCc2cc(O)cc(Cl)c2)cc1 | 7% | -1.59 |
| O[C@@H](CNCc1ccc2c(c1)CCO2)c1ccc(F)c(F)c1 | 72% | -12.64 |
| Fc1ccc(C2=CCN(C[C@@H]3CCCN4CCCC[C@H]34)CC2)cc1 | 0% | -0.03 |
| CN1CCN(c2ccc(C(F)(F)F)cc2NCc2cnc[nH]2)CC1 | 52% | -7.95 |
| Clc1ccc(CNCCN2CCC3(C2)OCCO3)c2ncccc12 | -1% | 0.17 |

Reference: ChEMBL document CHEMBL5308541, “MAIP: An Open-Source Tool to Enrich High-Throughput Screening Output and Identify Novel, Druglike Molecules with Antimalarial Activity” (ACS Med Chem Lett, 2023)
